The record followed here is PubChem BioAssay AID493179 (National Center for Advancing Translational Sciences (NCATS), 2011).

Inconclusive results are not listed. Activity calls are given as the source filed them. Calls follow the shape of the dose curve; as a rule, active = well fitted inhibition curve with a large enough effect; inconclusive = small, poorly fitted or top-dose-only effect; inactive = flat fitted curve, though single readings scatter.

This assay is described as follows: Secondary Assay for General miRNAs Modulators and/or Inhibitors/Activators of miR-21: miR-30 Firefly Luciferase Assay for second round cherrypicks. The settings on record: HeLa miR-30 FLuc reporter, luminescence, 48 h; series mostly up to 38.3 µM. The text has this: MLPCN Grant: 1 R21 NS059478-01 Assay Provider: Qihong Huang, The Wistar Institute NCGC Assay Overview: MicroRNAs (miRNAs) are endogenously encoded small (~20-25 nucleotides), nonprotein-coding RNAs that are involved in post-transcriptional repression of target messenger RNAs (mRNAs) (Le and Hannon, 2004). Estimated to be involved in the regulation of 30% of all protein-coding mRNAs (Filipowicz et al., 2008), miRNAs play a significant role in many biological processes including cellular differentiation and tissue development (Ghildiyal and Zamore, 2009). […] Compounds active in the miR-21 FLuc assay were clustered using Leadscope and active chemical series were prioritized based on chemical properties, potential for medicinal chemistry optimization, and SAR. Within each chemical series, representative compounds were re-acquired to test for activity in a secondary assay based on the quality of their CRC, efficacy, and potency. The secondary assay to determine if compounds active in the miR-21 FLuc assay were potentially specific for miR-21 and were not general modulators of the miRNA pathway was another cell-based FLuc reporter gene assay, this time targeting miR-30. Compounds found active in both the miR-21 FLuc and miR-30 FLuc assays are not considered miR-21 specific compounds, and may be general miRNA modulators.
NCGC Assay Protocol Summary: Reagents: HeLa cells stably expressing firefly luciferase (FLuc) under the control of a CMV promoter (upstream) and a miR-30 binding sequence directly downstream of the gene. These cells also stably express miR-30. Control compounds used were compound C3 (provided by collaborator), N6-phenyladenosine (MP Biomedicals, 0215379625), and DMSO. Assay Summary: 6uL of HeLa miR-30-FLuc cells in assay buffer (DMEM, Invitrogen #21063-029; 10% FBS, HyClone #SH30071.03) were dispensed at 1000cells/well (1.7 x 10^5 cells/mL) into Greiner solid-white TC-treated 1536-well plates using a Multidrop Combi (Thermo Fisher Scientific). Plates were incubated for one hour at 37 degree Celsius, 95% humidity, 5% CO2. These assay plates were then treated with 23nL of compound or DMSO using a Kalypsys pin tool, which allows for delivery of a 24-point titration of each compound to the assay plate, with a final compound concentration ranging from approximately 40uM to 5pM. Assay plates were then incubated for 48 hours. After incubation, plates were allowed to come to RT for one hour prior to delivery of 3uL of 3X luciferase detection reagent. After a 15 minute incubation to allow for cell lysis, luciferase activity was measured using a ViewLux CCD imager (PerkinElmer), with an average exposure time of 2-12 seconds. Keywords: NIH Roadmap, MLPCN, MLSMR, qHTS, miR-21, miR-30, microRNA, firefly luciferase, FLuc.
`CC(c1ccccn1)N(C)C(=O)c1ccc2nc(Cc3cccc(Cl)c3)oc2c1` (stereo not given): the Potency is 6.34 µM (active). With `CCOC(=O)c1cccc(NC(=O)c2cc(CN3CCCC3)on2)c1` the figure was 4.49 µM (active); with `C/C(=N/NC(=O)c1ccccc1)c1ccc(NC(=O)C(F)(F)F)cc1`, “inactive”; with `Cc1cccc(NC(=O)Nc2ccc(Br)cc2)n1`, 4.49 µM (active). With `COCCNC(=O)c1ccc2c(c1)ncn2-c1ccc(F)c(F)c1` the figure was 22.5 µM (active).

Take `Cc1cc(C)c2c(N)c(C(=O)Nc3ccccc3C(F)(F)F)sc2n1`: the Potency was 11.3 µM (active). The same measure for `CCOC(=O)C1CCN(C(=O)c2ccc(-n3ccc4ccccc43)s2)CC1`: 11.3 µM (active); for `CCCCN1CCc2c([nH]c3ccccc23)C1=O`: 11.3 µM (active). The same measure for `CC(=O)c1ccc(Oc2ncnc3c2oc2ccccc23)cc1`: 3.18 µM (active). The same measure for `Cc1ccc2nc(-c3ccc(NC(=O)c4ccc(S(C)(=O)=O)cc4)cc3)sc2c1`: “inactive”; for `CCOCCCNC(=O)c1cc2c(=O)n3ccccc3nc2s1`: 11.3 µM (active); for `CCCCc1nn2c(=O)cc(COC(=O)c3cccc(NC(=O)c4cccc(C)c4)c3)nc2s1`: 4 µM (active).

As for `Cc1ccc(C(=O)Nc2ccc3c(c2)ncn3C)cc1`, the Potency is 2.83 µM (active). With `CN(C)c1ccc(CNC(=O)C2COc3ccccc3C2)cc1` (stereo not given), the Potency entry is “inactive”. Regarding `Cc1ccc2c(Cl)c(C(=O)Nc3ccc4c(c3)OCO4)sc2c1`, the Potency was 1.59 µM (active).

`Cc1ccccc1C(=O)Nc1nnc(-c2ccco2)o1`: the Potency is 12.6 µM (active). With `CCc1cc(C(=O)Nc2ccccc2)cs1` the figure was 2.83 µM (active); with `Cc1ccc(-c2cc(C(=O)NCC3CCCO3)no2)cc1` (stereo not given), 3.56 µM (active); with `CCC(C)NC(=O)CCCn1c(=O)c2cccn2c2ccccc21` (stereo not given), “inactive”. With `COc1ccc(CNc2nc(-c3ccco3)nn2C(=O)c2ccccc2Cl)cc1` the figure was 22.5 µM (active); with `Cc1ccc(-n2ncc3c(Nc4ccc5c(c4)OCCO5)ncnc32)cc1Cl`, 10 µM (active); with `CN(c1ccccc1)S(=O)(=O)c1nnc(NC(=O)c2ccco2)s1`, “inactive”. With `COc1ccccc1N1CCN(C(=O)c2nc(-c3ccc(C)cc3)n3c2CCCCC3)CC1` the entry was “inactive”.

For `CCC(C)C(=O)N1CCCC(c2nc(-c3cccs3)no2)C1` (stereo not given), the Potency was 6.34 µM (active). As to `CC(C)(C)CC(=O)Nc1nnc(-c2cccs2)s1`, the Potency was 5.04 µM (active). For `CCCOc1ccc(OC(=O)c2ccc(-c3ccc(CCC)cn3)cc2)cc1`, the Potency was 1.59 µM (active).

Regarding `CCC(=O)Nc1sc(C(=O)Nc2ccccc2)c(C)c1C(=O)OC`, the Potency was 11.3 µM (active). The same measure for `CCC(CC)C(=O)Nc1nnc(S(=O)(=O)N2CCCCCC2)s1`: “inactive”; for `Cc1ccccc1NC(=O)c1cc2c([nH]c1=O)CC(C)(C)CC2=O`: 0.634 µM (active); for `Cc1cc(N2CCN(C)CC2)nc2ccc(NC(=O)c3ccccc3F)cc12`: 10 µM (active). The same measure for `CCc1ccc(C(=O)NCc2cccs2)s1`: 20 µM (active). As to `CC(C)(C)C1CCc2nc(NC(=O)Cc3ccc(Cl)cc3)sc2C1` (stereo not given), the Potency entry is “inactive”.

For `CC(=O)N1CCc2cc(CNC(=O)Cc3ccc(F)cc3)ccc21`, the Potency is 10 µM (active).

Regarding `CC(=O)O[C@H]1C[C@@]2(C)[C@@H](C[C@@H](O)[C@H]3[C@@]4(C)CC[C@@H](O)[C@@H](C)C4CC[C@@]32C)/C1=C(\CCC=C(C)C)C(=O)O` (stereo not given in full), the Potency result is “inactive”. On to `O=C(NC1CCCCCC1)C1CCN(C(=O)N2CCOc3ccc(Cl)cc32)CC1`, for which the Potency result is “inactive”. As for `O=C(Nc1sc2c(c1C(=O)NCc1ccco1)CCCC2)c1cc(=O)c2ccccc2o1`, the Potency is 7.11 µM (active).

Take `Cc1ccccc1OCc1nc2c3cnn(-c4ccccc4F)c3ncn2n1`: the Potency is 20 µM (active). The same measure for `CC(C)c1cc(C(=O)Nc2cccnc2)no1`: 3.56 µM (active); for `Cc1ccc(NC(=O)c2ccc(-c3ccccc3)s2)cc1`: 5.04 µM (active); for `COc1ccc(Nc2nc(C)c3ccccc3n2)cc1`: 11.3 µM (active).
